Bioassay records: PubChem, several laboratories
EBV LMP1 NFkB = inhibitors of Epstein-Barr LMP1-induced NF-kappaB reporter; LMP1-induced NF-kappaB luciferase reporter cells, luminescence; inhibition, % at 12.5 µM; actives 0.69% (n = 350,000); AID 504558; in the data active means inhibition above about 41%;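 further: 0% = neutral control wells and 100% = reference inhibitor control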
Peg3 prom inh = reduces Peg3 promoter-driven luciferase expression in HeLa. HeLa PEG-Prom luciferase reporter, luminescence, overnight. inhibition, % at 20 µM. actives 1.7% (n = 360,000);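 active means inhibition of at least 50% at 20 µM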
TWEAK-Fn14 inh = TWEAK-Fn14 signaling inhibition | TWEAK-stimulated Fn14 reporter cells, luciferase luminescence, 8 h | inhibition, % at 10 µM | actives 2% (n = 360,000) | AID 1159606; in the data active means inhibition above about 50%
MITF TRPM1 inh = reduces MITF-dependent TRPM1 promoter luciferase signal. actives 0.83% (n = 330,000). SK-MEL-5 TRPM1 promoter luciferase, 24 h. inhibition, % at 12.5 µM. AID 488899;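 active means mean inhibition across replicates of 60% or more, whatever share of single replicates reaches that level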
Shn3 inh set2 = reduces Shn3 3'UTR luciferase signal in osteoblasts; actives 0.52% (n = 360,000); inhibition, % at 12.5 µM; AID 588674; Clone20 osteoblast Shn3 3'UTR firefly luciferase, 24 h;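 active means mean inhibition of at least 75% with every replicate also reaching 75%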;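 further: 0% = median of neutral control wells and 100% = pilot-screen positive control compound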
TROY signal inh = inhibitors of TROY-dependent NF-kB signaling. Q293 LMP1-TROYcd NF-kB luciferase reporter, 4 h. inhibition, % at 10 µM. actives 0.98% (n = 360,000);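 active means compounds whose plate-normalised and pattern-corrected inhibition of the luciferase reporter signal at the single screening dose is 50% or more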
Starred values were filed as active, the others as inactive; ? = inconclusive; · = not tested or not shown. The list is not random: actives were taken first. Their share in the collection is about 4.1%.

SMILES	EBV LMP1 NFkB	Peg3 prom inh	TWEAK-Fn14 inh	MITF TRPM1 inh	Shn3 inh set2	TROY signal inh
CC1=C(C(=O)OC(C)C)C(c2ccc(Cl)cc2)n2c(s/c(=C\c3ccc(OCC(=O)O)cc3)c2=O)=N1 (centres undefined)	-2	13	12	12	-22	15
CN(CCC#N)C(=S)NC(=O)c1ccc(S(=O)(=O)N2CCOCC2)cc1	1	8	-1	2	9	-2
c1ccc(OCCCCn2cnc3ccccc32)cc1	9	-33	74*	-9	45	·
COC(=O)CCCn1c(C)cc(C(=O)CCl)c1C	-4	51*	13	14	7	9
COCCCNC(=O)c1ccc2c3c(onc13)-c1ccccc1C2=O	-8	-135	6	83*	-44	-20
O=[N+]([O-])c1ccc2nc(C3CCCCC3)[nH]c2c1	-4	-63	-46	-15	-16	-15
COc1ccc(CC(N)c2csc(NC(=O)Nc3ccccc3Oc3ccccc3)n2)cc1 (centres undefined)	·	98*	-9	·	15	16
CCC(C)(C)C1CCc2[nH]nc(C(=O)NN)c2C1 (centres undefined)	-1	5	45	1	1	69*
Cn1ccnc1C1CCCCN1Cc1nc(-c2ccc(Cl)cc2)no1 (centres undefined)	-1	14	17	7	-3	0
O=C(N/N=C/c1c[nH]c2ccccc12)c1[nH]c2ccc(Br)cc2c1-c1ccccc1	7	20	43	?	-45	36
COc1ccc(C(CCN2CCCC(C)C2)c2c(OC)cc(OC)c3c(C)cc(=O)oc23)cc1 (centres undefined)	-11	-24	3	-5	-14	-14
CN(C)CCOc1ccc(/C(=C(/CCCl)c2ccccc2)c2ccccc2)cc1	5	74*	-9	1	-1	15
COc1ccccc1N(CC(=O)NCCSCc1ccco1)S(=O)(=O)c1ccccc1	-1	-6	31	3	12	16
C=CS(=O)(=O)c1sc(Cl)c(N2CCOCC2)c1[N+](=O)[O-]	-2	106*	31	32	81	34
CC(C)(C)c1cc(C(=O)Nc2ccc(F)cc2)n(Cc2ccc(F)cc2)n1	-4	27	18	-15	18	63*
NC(c1csc(NC(=O)Nc2ccccc2Cl)n1)C1CCCCC1 (centres undefined)	·	95*	-21	·	29	-12
Cc1ccc(NC(=O)c2cc(N3C(=O)CCC3=O)ccc2N2CCOCC2)cc1	-3	1	-25	-2	-6	-2
COc1ccccc1CNC(=O)CCCC(=O)n1nc(C)c2ccccc21	-2	7	-19	-5	-10	-5
O=C(CNC(=O)c1ccc(Cl)cc1Cl)OCCCn1c(=O)[nH]c2ccccc21	-2	-4	11	9	4	12
CCCNC(=O)COc1ccc(-c2nn(C)c(=O)c3ccccc23)cc1	8	19	-3	4	9	3
C=CCn1c2ccccc2c(=O)c2cc(C#CC3(O)CCCCC3)ccc21	-34	-135	2	-71	-127	70*
O=C(CCCn1c(=S)[nH]c2cc3c(cc2c1=O)OCO3)N1CCN(c2ccc(Cl)cc2)CC1	22	25	17	18	22	58*
COc1ccccc1-c1cc2nc(NCCc3ccc(S(N)(=O)=O)cc3)ccn2n1	·	12	-4	·	-19	-10
O=[N+]([O-])c1ccc(Nc2nc(N/N=C/c3cccc(F)c3)nc(N3CCCC3)n2)cc1	-20	28	35	0	49	-12
Cc1ncc(CO)c2cc(C(=O)Nc3cccc(F)c3)c(=Nc3cccc(C(N)=O)c3)oc12	-2	-21	0	9	-15	13
SMILES	EBV LMP1 NFkB	Peg3 prom inh	TWEAK-Fn14 inh	MITF TRPM1 inh	Shn3 inh set2	TROY signal inh
Cc1ccc(C(=O)N(Cc2ccco2)c2c(N)n(Cc3ccccc3)c(=O)[nH]c2=O)cc1	-4	0	17	·	-11	-4
CC(=O)Oc1cc2c3c(c1)/C(=C1/SC(=S)NC1=O)C(=O)N3C(C)(C)C=C2C	-5	-40	41	1	1	50*
CCn1cnc2cc(NCc3nc4ccccc4n3C)ccc21	-4	-90	86*	-35	-37	69*
COc1ccc(CC(N)c2csc(NC(=O)CCc3ccccc3)n2)cc1 (centres undefined)	·	33	7	·	-18	27
NC(=N\N=Cc1ccco1)/C(N)=N/N=Cc1ccco1	-22	-165	72*	-28	-12	-12
Cc1ccc(NC(=O)COC(=O)c2ccco2)cc1	-1	-1	-26	0	-4	-39
Cc1cc(C)cc(NC(=O)CSc2nc(=O)n(CCCN3CCOCC3)c3c2CCCC3)c1	2	6	10	9	3	12
CC1=C(C(=O)N(C(C)C)C(C)C)CC(CC(=O)NCc2cccs2)C(=O)N1Cc1ccc(C(C)(C)C)cc1 (centres undefined)	·	24	15	·	-10	4
CC(C)Cn1c(N)c(C(=O)CSc2ccc3c(c2)OCCO3)c(=O)n(C)c1=O	39	21	69*	40	86*	50
COc1ccc(NC(=O)CSc2nnc(-c3cccnc3)s2)cc1	-3	-47	0	-6	-12	9
O=C(NCc1cccc(Cl)c1)c1ccc(S(=O)(=O)Nc2cccc(C(F)(F)F)c2)cc1	-6	11	32	3	15	55*
Cc1c(C(=O)Nc2ccc3c(c2)OCCO3)sc2nc(-c3ccccc3)cn12	1	6	85*	37	79	67*
CCOCCCNC(=O)/C(C#N)=C/c1ccc(Cl)c([N+](=O)[O-])c1	58*	105*	11	89*	0	-3
O=C(COc1ccc([N+](=O)[O-])cc1)Nc1ccc(C(=O)NCc2cccnc2)cc1	-14	75*	-10	6	75	15
CCC[C@@H](CNC)NC[C@H](Cc1ccccc1)NCCCCc1ccccc1	-12	99*	-41	94*	49	-21
Cc1ccc(-c2nnc(SCC(=O)N/N=C/c3ccc(C)s3)n2-c2ccccc2)cc1	-5	65*	23	-4	6	-30
COC(=O)c1ccc(NS(=O)(=O)NC(=O)c2cn(C)c3ccccc23)cc1	-1	-3	9	12	-7	-17
c1ccc(-c2ccc3cnccc3n2)cc1	·	-107	-11	·	-40	-19
COC(=O)c1ccc(C(=O)NC(=S)Nc2nc3c(s2)CC(C)CC3)cc1 (centres undefined)	0	-54	109*	-21	-19	93*
COC(=O)[C@H](CC(C)C)NC(=O)Nc1ccc2c(c1)OCCO2	7	-22	66*	4	14	32
CCc1ccc2c(c1)C(=O)c1ccccc1C2=O	-23	-284	-36	-36	-66	-67
CCCC(=O)OCCNc1cc(Sc2nc3ccccc3[nH]2)c2nonc2c1[N+](=O)[O-]	12	109*	40	-5	93*	44
Cc1cc(C)c(S(=O)(=O)Nc2nnc(C)s2)c(C)c1	3	5	0	4	3	23
